Source: PubChem BioAssay AID1159580 (chemical genetic matrix, 2015)
Screen size: about 5,500 compounds; about 2,000 (36%) were called active. Roughly 18% stayed inconclusive and do not appear here. No stated cut-off is given here; in the data, active means normalized growth mostly below about 0.91 (no sharp cut-off); inconclusive means no clear call, values can overlap the other calls; inactive means mostly above about 0.92. The list shows a part of the results.

Assay: chemical genetic growth profiling, strain panel (AID 1159580);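 further: tested at 20 µM; growth read once vehicle control cultures reached saturation at 30 °C; 1 = growth at the plate median or of vehicle wells; lower values mean less growth of the strain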
Details: growth OD

Measured: normalized growth

CN(C)CCc1c[nH]c2ccc(CS(=O)(=O)N3CCCC3)cc12
inactive: S. cerevisiae deletion strains, locus YJR075W, strain HOC1, hits give low values 1 | S. cerevisiae deletion strains, locus YKL009W, strain mrt4, hits give low values 0.992 | S. cerevisiae deletion strains, locus YKL068W, hits give low values 0.987 | S. cerevisiae deletion strains, locus YKL085W, strain MDH1 (second series), hits give low values 0.983 | S. cerevisiae deletion strains, locus YKL085W, strain MDH1, hits give low values 0.983 | S. cerevisiae deletion strains, locus YKL160W, strain elf1, hits give low values 1.03 | S. cerevisiae deletion strains, locus YKL190W, strain CNB1, hits give low values 1 | S. cerevisiae deletion strains, locus YKR001C, strain vps1, hits give low values 0.988 | S. cerevisiae deletion strains, locus YKR026C, strain gcn3, hits give low values 0.976 | S. cerevisiae deletion strains, locus YKR091W, strain srl3, hits give low values 1.01 | S. cerevisiae deletion strains, locus YLL001W, strain dnm1, hits give low values 0.971 | S. cerevisiae deletion strains, locus YLL026W, hits give low values 0.98 | S. cerevisiae deletion strains, locus YLL041C, strain sdh2, hits give low values 1 | S. cerevisiae deletion strains, locus YLR027C, strain aat2, hits give low values 0.997 | S. cerevisiae deletion strains, locus YLR039C, strain RIC1, hits give low values 0.971 | S. cerevisiae deletion strains, locus YLR058C, strain SHM2, hits give low values 0.991 | S. cerevisiae deletion strains, locus YLR102C, strain apc9, hits give low values 0.995 | S. cerevisiae deletion strains, locus YLR113W, strain HOG1, hits give low values 0.979 | S. cerevisiae deletion strains, locus YLR221C, strain rsa3, hits give low values 0.96 | S. cerevisiae deletion strains, locus YLR258W, strain gsy2, hits give low values 1 | S. cerevisiae deletion strains, locus YLR262C, strain YPT6 (second series), hits give low values 1 | S. cerevisiae deletion strains, locus YLR262C, strain YPT6, hits give low values 0.968 | S. cerevisiae deletion strains, locus YLR268W, strain sec22, hits give low values 0.971 | S. cerevisiae deletion strains, locus YLR320W, strain mms22, hits give low values 0.945 | S. cerevisiae deletion strains, locus YLR330W, strain CHS5, hits give low values 0.988 | S. cerevisiae deletion strains, locus YLR342W, strain FKS1 (second series), hits give low values 1.02 | S. cerevisiae deletion strains, locus YLR342W, strain FKS1, hits give low values 1.01 | S. cerevisiae deletion strains, locus YLR357W, strain rsc2, hits give low values 1.01 | S. cerevisiae deletion strains, locus YLR370C, strain arc18, hits give low values 0.992 | S. cerevisiae deletion strains, locus YLR371W, strain rom2, hits give low values 0.983 | S. cerevisiae deletion strains, locus YLR384C, strain iki3, hits give low values 0.983 | S. cerevisiae deletion strains, locus YLR418C, strain cdc73, hits give low values 0.959 | S. cerevisiae deletion strains, locus YML016C, strain PPZ1, hits give low values 0.987 | S. cerevisiae deletion strains, locus YML032C, strain rad52, hits give low values 0.99 | S. cerevisiae deletion strains, locus YML120C, strain ndi1, hits give low values 0.972 | S. cerevisiae deletion strains, locus YML124C, strain tub3, hits give low values 0.979 | S. cerevisiae deletion strains, locus YMR058W, strain fet3, hits give low values 0.976 | S. cerevisiae deletion strains, locus YMR078C, strain ctf18, hits give low values 0.986 | S. cerevisiae deletion strains, locus YMR125W, strain sto1, hits give low values 0.999 | S. cerevisiae deletion strains, locus YMR129W, hits give low values 0.98 | S. cerevisiae deletion strains, locus YMR205C, strain PFK2, hits give low values 0.967 | S. cerevisiae deletion strains, locus YMR223W, strain ubp8, hits give low values 0.996 | S. cerevisiae deletion strains, locus YMR231W, strain pep5, hits give low values 0.991 | S. cerevisiae deletion strains, locus YMR263W, strain SAP30, hits give low values 1.01 | S. cerevisiae deletion strains, locus YMR307W, strain GAS1, hits give low values 0.994 | S. cerevisiae deletion strains, locus YNL067W, strain RPL9B, hits give low values 1.03 | S. cerevisiae deletion strains, locus YNL071W, strain lat1, hits give low values 0.985 | S. cerevisiae deletion strains, locus YNL128W, strain TEP1, hits give low values 1 | S. cerevisiae deletion strains, locus YNL153C, strain GIM3, hits give low values 0.995 | S. cerevisiae deletion strains, locus YNL183C, strain NPR1, hits give low values 0.926 | S. cerevisiae deletion strains, locus YNL209W, strain ssb2, hits give low values 0.974 | S. cerevisiae deletion strains, locus YNL233W, strain BNI4, hits give low values 0.988 | S. cerevisiae deletion strains, locus YNL248C, strain rpa49, hits give low values 1.03 | S. cerevisiae deletion strains, locus YNL250W, strain rad50, hits give low values 0.986 | S. cerevisiae deletion strains, locus YNL271C, strain bni1, hits give low values 0.984 | S. cerevisiae deletion strains, locus YNL298W, strain CLA4, hits give low values 0.981 | S. cerevisiae deletion strains, locus YNL307C, strain MCK1, hits give low values 0.985 | S. cerevisiae deletion strains, locus YNL322C, strain KRE1 (second series), hits give low values 1.02 | S. cerevisiae deletion strains, locus YNL322C, strain KRE1, hits give low values 0.999 | S. cerevisiae deletion strains, locus YNR049C, strain mso1, hits give low values 0.997 | S. cerevisiae deletion strains, locus YNR052C, strain pop2, hits give low values 0.992 | S. cerevisiae deletion strains, locus YOL006C, strain TOP1, hits give low values 0.959 | S. cerevisiae deletion strains, locus YOL012C, strain htz1 0.726 | S. cerevisiae deletion strains, locus YOL147C, strain pex11, hits give low values 0.995 | S. cerevisiae deletion strains, locus YOR001W, strain rrp6, hits give low values 0.938 | S. cerevisiae deletion strains, locus YOR061W, strain CKA2, hits give low values 0.994 | S. cerevisiae deletion strains, locus YOR069W, strain VPS5, hits give low values 0.992 | S. cerevisiae deletion strains, locus YOR070C, strain gyp1, hits give low values 1 | S. cerevisiae deletion strains, locus YOR080W, strain dia2, hits give low values 1 | S. cerevisiae deletion strains, locus YOR083W, strain WHI5, hits give low values 1 | S. cerevisiae deletion strains, locus YOR106W, strain vam3, hits give low values 1.04 | S. cerevisiae deletion strains, locus YOR136W, strain idh2, hits give low values 0.983 | S. cerevisiae deletion strains, locus YOR144C, strain elg1, hits give low values 0.981 | S. cerevisiae deletion strains, locus YOR184W, strain ser1, hits give low values 0.989 | S. cerevisiae deletion strains, locus YOR231W, strain MKK1, hits give low values 0.957 | S. cerevisiae deletion strains, locus YOR265W, strain rbl2, hits give low values 0.99 | S. cerevisiae deletion strains, locus YOR270C, strain vph1, hits give low values 0.945 | S. cerevisiae deletion strains, locus YOR290C, strain snf2, hits give low values 1.02 | S. cerevisiae deletion strains, locus YOR316C, strain cot1, hits give low values 0.989 | S. cerevisiae deletion strains, locus YPL051W, strain arl3, hits give low values 1.02 | S. cerevisiae deletion strains, locus YPL055C, strain LGE1, hits give low values 1.02 | S. cerevisiae deletion strains, locus YPL078C, strain atp4, hits give low values 1.02 | S. cerevisiae deletion strains, locus YPL106C, strain sse1, hits give low values 1.02 | S. cerevisiae deletion strains, locus YPL240C, strain hsp82, hits give low values 0.985 | S. cerevisiae deletion strains, locus YPL241C, strain CIN2, hits give low values 1.03 | S. cerevisiae deletion strains, locus YPL256C, strain CLN2, hits give low values 0.959 | S. cerevisiae deletion strains, locus YPR119W, strain clb2, hits give low values 0.994 | S. cerevisiae deletion strains, locus YPR141C, strain kar3, hits give low values 0.983 | S. cerevisiae deletion strains, locus YPR163C, strain tif3, hits give low values 0.985 | S. cerevisiae deletion strains, locus YPR167C, strain met16, hits give low values 0.982 | S. cerevisiae deletion strains, strain wtn01, hits give low values 0.99 | S. cerevisiae strains, strain wild type, hits give low values 1.02
